From PubChem BioAssay AID504908 (NMMLSC, 2011) come the findings set out here.

Hit rate of the full screen: of about 1,300 compounds, about 25 (2%) were called active. Not all results are given here. Unmarked numbers belong to inactive results.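 Rule for the calls: active = inhibition above a set limit, roughly 3 SD of non-fluorescent compound noise (cut at about 38% in these data); inactive = inhibition at or below that limit.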

For the test, the target named is AP-2 complex subunit beta (Homo sapiens) (UniProt P63010). In words: inhibitors of arrestin peptide binding to AP2, confirmation, biochemical, cherry pick 1, flow cytometry beads (AID 504908).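 Note: loss of bead fluorescence from 50 nM FITC arrestin peptide bound to appendage; 0% = negative control wells and 100% = excess unlabelled arrestin peptide.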 Conditions: GST-AP2 beads, FITC arrestin peptide binding, at 10 µM, stronger effect = higher value, GST-fused beta2-adaptin appendage, R879A mutant. (In general: A flow cytometer gives signals particle by particle.)
Chain of AP-2 complex subunit beta (Homo sapiens) (P63010 whole entry, looked up, the tested form may be a part, one chain of several): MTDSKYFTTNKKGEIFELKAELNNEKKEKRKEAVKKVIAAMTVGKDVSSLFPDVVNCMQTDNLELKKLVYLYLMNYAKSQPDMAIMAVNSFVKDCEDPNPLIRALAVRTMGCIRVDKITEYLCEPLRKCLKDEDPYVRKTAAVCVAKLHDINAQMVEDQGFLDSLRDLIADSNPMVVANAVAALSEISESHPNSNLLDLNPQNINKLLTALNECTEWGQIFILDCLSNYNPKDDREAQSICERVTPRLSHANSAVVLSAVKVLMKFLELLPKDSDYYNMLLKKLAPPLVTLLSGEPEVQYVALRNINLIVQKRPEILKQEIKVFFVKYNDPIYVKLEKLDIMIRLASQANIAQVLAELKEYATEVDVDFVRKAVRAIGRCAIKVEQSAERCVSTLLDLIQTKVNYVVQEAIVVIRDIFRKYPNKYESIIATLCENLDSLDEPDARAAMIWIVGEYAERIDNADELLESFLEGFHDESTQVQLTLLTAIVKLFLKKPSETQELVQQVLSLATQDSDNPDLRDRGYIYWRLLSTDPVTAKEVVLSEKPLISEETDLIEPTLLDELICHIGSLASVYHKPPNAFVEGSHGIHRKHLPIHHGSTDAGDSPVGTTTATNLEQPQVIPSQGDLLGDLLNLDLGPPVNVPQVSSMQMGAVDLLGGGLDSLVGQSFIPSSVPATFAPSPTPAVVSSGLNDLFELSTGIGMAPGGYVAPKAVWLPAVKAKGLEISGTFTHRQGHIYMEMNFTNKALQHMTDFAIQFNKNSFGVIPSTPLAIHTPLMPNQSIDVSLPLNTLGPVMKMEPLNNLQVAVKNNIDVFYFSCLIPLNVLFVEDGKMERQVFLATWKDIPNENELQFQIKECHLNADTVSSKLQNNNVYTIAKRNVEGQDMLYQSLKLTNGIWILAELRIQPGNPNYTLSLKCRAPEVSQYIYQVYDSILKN
On to `CN(C(=O)COC(=O)c1cc(=O)[nH]c2ccccc12)C1CCCCC1`, for which the inhibition (usually the drop in the measured response relative to a control, in per cent) was -1.7%.

Take `Cc1ccc(CN2C(=O)CCC2C(=O)NCCCN2CCCCC2C)cc1` (stereo unspecified): the inhibition is 10.8%.

For `CC(NC(=O)c1cc2cc(Cl)ccc2oc1=N)c1ccccc1` (stereo unspecified), the inhibition is -6.34%.

Regarding `COC(=O)c1cc(NC(=O)c2nn(C)c(=O)c3ccccc23)cc(C(=O)OC)c1`, the inhibition was -5.22%.

With `COc1ccc(CCNc2ncnc3c2nnn3Cc2ccccc2)cc1`, the inhibition was -10.5%.

On to `CCn1c(=O)n(CC)c2cc(N3CCCC3)c(NC(=O)c3ccccc3Br)cc21`, for which the inhibition was -0.2%.

As for `CC(NCCc1ccc(S(N)(=O)=O)cc1)C(=O)NCc1ccccc1` (stereo unspecified), the inhibition was 5.93%.

For the compound `O=C(C1CCCO1)N1CCN(S(=O)(=O)c2ccc(Br)cc2)CC1` (stereo unspecified), the inhibition was -1.61%.

On to `Cc1ccc(CNC(=O)C2CC(=O)N(C3CCCCCCC3)C2)cc1` (stereo unspecified), for which the inhibition was -8.23%.

On to `Cc1ccc(S(=O)(=O)N2CCCCC2)cc1NC(=O)c1cccnc1`, for which the inhibition is -9.09%.

For `NC(=O)C1CCN(C(=O)CC2C(=O)NCCN2Cc2cccc(Oc3ccccc3)c2)CC1` (stereo unspecified), the inhibition is 0.55%.

Regarding `CCCc1ccc(-c2csc(NC(=O)Cc3cccs3)n2)cc1`, the inhibition is 8.55%.

`Cc1cccc(Nc2ccccc2C(=O)NCc2ccco2)c1C`: the inhibition is 6.33%.

In the case of `Cc1ccc(S(=O)(=O)N2CCN(C(=O)c3ccccc3-c3nc4ccccc4s3)CC2)c(C)c1`, the inhibition was 15.9%.

`COc1cc2c(cc1NC(=O)COC(=O)/C=C/c1ccccc1)oc1ccccc12`: the inhibition is -9.67%.

In the case of `Cc1ccc(Nc2ccc(C(N)=O)cc2[N+](=O)[O-])cc1`, the inhibition was -3.07%.

Take `CC(C)C[C@H](NC(=O)N1CCn2c1nc1ccccc12)C(=O)NC1CC1`: the inhibition was 9.68%.

Regarding `Cc1ccc(C)c(NC(=S)NNC(=S)Nc2ccc(C(C)C)cc2)c1`, the inhibition is -5%.

`Cc1cccc(C)c1NC(=O)C(Cl)C(=O)c1ccccc1` (stereo unspecified): the inhibition was 8.36%.

As for `CC(C)c1nnc(NC(=O)CCC(=O)N2CCN(c3cccc(Cl)c3)CC2)s1`, the inhibition was 1.25%.

`Cc1cccc(NC(=S)NC(=O)c2ccc(Br)o2)c1`: the inhibition was -4.95%.

Turning to `CC(=O)NCCNC(=O)c1cc(-c2cccc3ccccc23)nc2ccccc12`, the inhibition was -1.13%.

Regarding `CCOC(=O)N1CCN(C(=O)CNC(=O)Cc2ccc(Cl)cc2)CC1`, the inhibition was -12.2%.

Turning to `Brc1ccccc1C1Nc2cccc3cccc(c23)N1`, the inhibition is 14.3%.

Regarding `O=C(NCc1ccco1)c1ccc(CS(=O)(=O)Cc2ccc(F)cc2)o1`, the inhibition was 3.68%.

For `CCOc1ccc(C(=O)NC2CCN(CC(=O)NCc3cccs3)CC2)cc1`, the inhibition was -3.4%.
